Test [1] addresses Thyrotropin receptor (Homo sapiens) (UniProt P16473). As to the kind of experiment: qHTS assay to identify small molecule antagonists of the thyroid stimulating hormone receptor (TSHR) signaling pathway (AID 1259385; calls by dose curve; note: nearly all actives have a fitted effect of over 20% in size). An outline of the steps:
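Antagonist mode: compound-treated TSHR-expressing HEK293 cells were stimulated with 1.5 ng/mL TSH (final) in presence of Ro20-1724 for 30 min at RT. HTRF cAMP detection after 1 h; each compound tested at 15 concentrations, triplicate.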

Test [2] can be described thus: qHTS assay to identify small molecule agonists of the estrogen receptor alpha (ER-alpha) signaling pathway in the presence of an antagonist - cell viability counter screen (AID 1259386).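 Note: series mostly up to about 92 µM; cells exposed to compounds for 22 h at 37 °C before the viability read; nearly all actives have a fitted effect of over 30% in size.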 In short, it runs like this:
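In this counter screen, compound effects on VM7Luc4E2 viability were tested in the presence of the antagonist ICI-182,780 at 10.0nM final. Compounds were dosed at 15 concentrations, exposure lasted 22hr, and the CellTiter-Fluor signal was read.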
(In general: qHTS replaces the single test concentration by a dilution series.)

For test [3], the target named is Progesterone receptor (Homo sapiens) (UniProt P06401). Nature of the test: qHTS assay to identify small molecule agonists of the progesterone receptor (PR) signaling pathway (AID 1346784; calls by dose curve; note: nearly all actives have a fitted effect of over 30% in size). In short, it runs like this:
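HEK 293T PR-UAS-bla reporter cells, 2% charcoal-stripped FBS; 6 hr settle at 37C/5% CO2, compound (DMSO) 16 hr, LiveBLAzer B/G FRET substrate 2 hr RT, fluorescence intensity read.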

For test [4] the target is unchanged. As to the kind of experiment: qHTS assay to identify small molecule antagonists of the progesterone receptor (PR) signaling pathway (AID 1346795; active = well fitted inhibition curve with a large enough effect in the signal ratio in the repeat runs, not every such curve was filed as active; the % refers to the signal ratio; note: potency is the fitted concentration of half-maximal effect). In short, it runs like this: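 Beta-lactamase reporter, HEK293T PR-UAS-bla line; 2% charcoal-stripped FBS; 6 hr pre-incubation, 37C/5% CO2. Compound + R5020 1 nM final, 16 hr. LiveBLAzer B/G FRET substrate, 2 hr RT; fluorescence intensity read.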

Test [5] in a line: qHTS assay to identify small molecule antagonists of the progesterone receptor (PR) signaling pathway - cell viability counter screen (AID 1346798). Note: series mostly up to about 92 µM; nearly all actives have a fitted effect of over 50% in size. An outline of the steps:
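Luminescence readout (CellTiter-Glo, 30 min, RT) of viability in PR-UAS-bla HEK293T cells exposed to compound and R5020 agonist for 16 hr at 37C, 5% CO2; run in the same wells as the beta-lactamase reporter read.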

A short description of test [6]: qHTS assay to identify small molecule agonists of the progesterone receptor (PR) signaling pathway - cell viability counter screen (AID 1346799; calls by dose curve; note: nearly all actives have a fitted effect of over 45% in size). In short, it runs like this: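 HEK293T PR-UAS-bla, 3,000 cells/well, 2% charcoal-stripped FBS; 6 h settle, compound 16 h at 37C/5% CO2; LiveBLAzer 2 h RT, then CellTiter-Glo 30 min RT, luminescence read.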
Test [7] can be described thus: qHTS assay to identify small molecule antagonists of the TGF-beta/Smad signaling pathway - cell viability counter screen (AID 1346824). Note: nearly all actives have a fitted effect of over 50% in size. In short, it runs like this:
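Cytotoxicity counter-screen run in the same wells as the beta-lactamase Smad reporter read: CellTiter-Glo luminescence after 30 min at room temperature. HEK 293T SBE-bla cells had 5 hr compound exposure at 37 C with TGF-beta1 (0.25 ng/mL stock).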

The nature of test [8]: qHTS assay to identify small molecule agonists of the TGF-beta/Smad signaling pathway - cell viability counter screen (AID 1346829). Note: top concentration of the series differs between compounds; nearly all actives have a fitted effect of over 45% in size. An outline of the steps:
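SBE-bla HEK 293T cells plated overnight, compound exposure 5 hr at 37 C. Viability read in the same wells by CellTiter-Glo luminescence after 30 min at room temperature, following the beta-lactamase read.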

Test [9] in a line: qHTS assay to identify small molecule agonists of the TGF-beta/Smad signaling pathway (AID 1346859; active = well fitted activation curve with a large enough effect in the signal ratio in the repeat runs, not every such curve was filed as active; the % refers to the signal ratio; note: series mostly up to about 77 µM). An outline of the steps: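 Read-out: fluorescence at 460 and 530 nm (405 nm excitation) after a 2 hr room-temperature incubation with beta-lactamase FRET substrate. SBE-bla HEK 293T cells had been treated with test compounds for 5 hr at 37 C.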
The target of test [10] is Thyrotropin-releasing hormone receptor (Homo sapiens) (UniProt P34981). As to the kind of experiment: qHTS assay to identify small molecule antagonists of the thyrotropin-releasing hormone receptor (TRHR) signaling pathway (AID 1346877; active = well fitted inhibition curve with a large enough effect in the repeat runs, not every such curve was filed as active; note: series mostly up to about 51 µM). An outline of the steps: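 Kinetic fluorescence (3 min, 1 s resolution) following stimulation with TRH at 1 nM final; HEK293 cells bearing human TRHR; 5 min compound preincubation at RT; concentration-response over 15 points, triplicates.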

Test [11] shares this target. Nature of the test: qHTS assay to identify small molecule agonists of the thyrotropin-releasing hormone receptor (TRHR) signaling pathway (AID 1346891; calls by dose curve;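 note: HEK293 cells expressing TRHR with calcium dye readout; series mostly up to about 58 µM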). An outline of the steps: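 HEK293/TRHR cells, 1500 per well, 18 h 37 °C; Ca dye 2 h 37 °C; pin-tool compound addition (agonist mode); kinetic fluorescence 3 min, 1 s reads; 15 concentrations, triplicate.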
A short description of test [12]: Human pregnane X receptor (PXR) small molecule agonists, qHTS cell viability counter screen (AID 1346977). Note: nearly all actives have a fitted effect of over 50% in size. An outline of the steps: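 Fluorescence read-out (CellTiter-Fluor) of viability in PXR-Luc HepG2 cells, multiplexed with the luciferase agonist read. Compounds in DMSO added after 5hr plating; 24hr total exposure at 37C, 5% CO2.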
The nature of test [13]: Caspase-3/7 induction in HepG2 cells by small molecules, qHTS assay (AID 1346978). Note: nearly all actives have a fitted effect of over 15% in size. In short, it runs like this: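 Caspase-3/7 induction was measured by Caspase-Glo 3/7 luminescence (30 min, room temperature) after a 17 hr compound exposure of wild-type HepG2 cells seeded at 2,000 per well and pre-incubated 5 hr.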
A short description of test [14]: Caspase-3/7 induction in CHO-K1 cells by small molecules, qHTS cell viability counter screen (AID 1346979). Note: nearly all actives have a fitted effect of over 35% in size. In short, it runs like this:
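CHO-K1 wt, 1,500 cells/well; 5hr pre-incubation 37C/5% CO2; compound pin transfer (DMSO); 16hr exposure; CellTiter-Fluor added, 1hr, fluorescence read.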

A short description of test [15]: Caspase-3/7 induction in HepG2 cells by small molecules, qHTS cell viability counter screen (AID 1346981). Note: series mostly up to about 92 µM; nearly all actives have a fitted effect of over 30% in size. An outline of the steps: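 In this quantitative HTS counter screen, compounds delivered in DMSO were left on unmodified HepG2 cells for 16 hr at 37 C. Viability was then determined fluorometrically with CellTiter-Fluor, in parallel with caspase-3/7 induction in the same wells.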

For test [16], the target named is Nuclear receptor subfamily 1 group I member 2 (Homo sapiens) (UniProt O75469). As to the kind of experiment: Human pregnane X receptor (PXR) small molecule agonists, qHTS assay (AID 1346982). Note: nearly all actives have a fitted effect of over 35% in size. Note: potency is the fitted concentration of half-maximal effect. An outline of the steps:
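Reporter HepG2 cells expressing PXR-Luc are cultured in charcoal-stripped FBS (5%), treated with compounds for 24 hr at 37 C, and assayed by ONE-Glo luminescence after 30 min at room temperature.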

The nature of test [17]: Caspase-3/7 induction in CHO-K1 cells by small molecules, qHTS assay (AID 1346980). Note: nearly all actives have a fitted effect of over 15% in size. An outline of the steps: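 Luminescent Caspase-Glo 3/7 read (30min, room temperature) quantified apoptosis induction. Cells were wild-type CHO-K1, treated with compound for 17hr at 37 C and 5% CO2.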
For test [18], the target named is Nuclear receptor subfamily 1 group I member 2 (Rattus norvegicus) (UniProt Q9R1A7). As to the kind of experiment: Rat pregnane X receptor (rPXR) activation by small molecules, qHTS assay (AID 1346983). Note: nearly all actives have a fitted effect of over 20% in size. As to conditions: rPXR luciferase reporter cells, One-Glo luminescence, 24 h; max activation: hits give high values. An outline of the steps: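 Luminescent readout (One-Glo luciferase, 30 min room temperature) followed 24 hr compound treatment at 37 C of rPXR cells plated 2,000 per well and preincubated 5hr; qHTS format with compounds delivered in DMSO.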

For test [19], the target named is Nuclear receptor subfamily 1 group I member 2 (Homo sapiens) (UniProt O75469). As to the kind of experiment: CYP3A4 induction through human pregnane X receptor (PXR) by small molecules, qHTS assay (AID 1346984). Note: nearly all actives have a fitted effect of over 40% in size. In short, it runs like this: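 Induction measured in HepG2-based DPX-2 cells co-expressing human PXR and a CYP3A4 promoter-driven luciferase. After a 24-hour compound exposure, cells received CYP3A4 luciferin substrate at 3uM final for 3 hours, and light output was then recorded.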

For test [20] the target is unchanged. Nature of the test: Human pregnane X receptor (PXR) activation by small molecules, qHTS assay (AID 1346985). Note: nearly all actives have a fitted effect of over 40% in size. In short, it runs like this:
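DPX-2 cells (HepG2 co-transfected with a PXR response element and a CYP3A4-promoter luciferase construct) were seeded at 2,000 per well, rested 5 hr at 37C, then exposed to DMSO-dissolved compounds for 24 hr. Activation was read as luciferase luminescence.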

Values joined by “and” are separate entries in the source; they are usually repeats but may differ in a detail not shown here. Equal entries are not always repeated. Unmarked numbers belong to inactive results. Records with an inconclusive call do not appear. Active and inactive are the calls of the source. Unless noted, calls come from the whole dose curve; as a rule, active = well fitted curve in the direction sought with a large enough effect in the repeat runs; inconclusive = weak or mixed curves; inactive = no such curve, though single readings can be large; an effect the other way counts as inactive or inconclusive.
% is set by controls: 0 for no effect and ±100 for the full control effect.

Chain of Progesterone receptor (Homo sapiens) (P06401 whole entry, looked up): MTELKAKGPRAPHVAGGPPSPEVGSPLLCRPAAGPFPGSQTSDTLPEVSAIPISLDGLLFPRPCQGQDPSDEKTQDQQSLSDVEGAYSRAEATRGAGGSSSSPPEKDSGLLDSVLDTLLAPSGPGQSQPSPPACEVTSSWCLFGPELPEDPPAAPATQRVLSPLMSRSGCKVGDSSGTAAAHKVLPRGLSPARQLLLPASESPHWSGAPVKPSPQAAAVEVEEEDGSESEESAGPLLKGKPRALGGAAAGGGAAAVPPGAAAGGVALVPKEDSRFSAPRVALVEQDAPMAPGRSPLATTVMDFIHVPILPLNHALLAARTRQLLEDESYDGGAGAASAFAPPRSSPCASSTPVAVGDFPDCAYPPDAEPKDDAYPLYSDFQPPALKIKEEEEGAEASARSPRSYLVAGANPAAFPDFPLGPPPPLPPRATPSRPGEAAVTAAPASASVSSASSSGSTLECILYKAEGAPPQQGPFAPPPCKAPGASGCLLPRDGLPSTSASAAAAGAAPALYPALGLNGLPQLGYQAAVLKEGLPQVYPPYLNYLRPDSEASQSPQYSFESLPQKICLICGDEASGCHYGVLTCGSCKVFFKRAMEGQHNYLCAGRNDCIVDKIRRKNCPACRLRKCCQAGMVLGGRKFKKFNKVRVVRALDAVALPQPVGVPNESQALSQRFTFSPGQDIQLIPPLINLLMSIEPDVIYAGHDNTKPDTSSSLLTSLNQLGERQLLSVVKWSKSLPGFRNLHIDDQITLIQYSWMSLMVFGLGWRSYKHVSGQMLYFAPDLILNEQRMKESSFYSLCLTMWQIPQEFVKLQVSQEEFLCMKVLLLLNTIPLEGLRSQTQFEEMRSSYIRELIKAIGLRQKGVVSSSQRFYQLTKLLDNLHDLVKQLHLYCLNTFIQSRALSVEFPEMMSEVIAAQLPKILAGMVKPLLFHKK
Chain of Nuclear receptor subfamily 1 group I member 2 (Homo sapiens) (O75469 whole entry, looked up): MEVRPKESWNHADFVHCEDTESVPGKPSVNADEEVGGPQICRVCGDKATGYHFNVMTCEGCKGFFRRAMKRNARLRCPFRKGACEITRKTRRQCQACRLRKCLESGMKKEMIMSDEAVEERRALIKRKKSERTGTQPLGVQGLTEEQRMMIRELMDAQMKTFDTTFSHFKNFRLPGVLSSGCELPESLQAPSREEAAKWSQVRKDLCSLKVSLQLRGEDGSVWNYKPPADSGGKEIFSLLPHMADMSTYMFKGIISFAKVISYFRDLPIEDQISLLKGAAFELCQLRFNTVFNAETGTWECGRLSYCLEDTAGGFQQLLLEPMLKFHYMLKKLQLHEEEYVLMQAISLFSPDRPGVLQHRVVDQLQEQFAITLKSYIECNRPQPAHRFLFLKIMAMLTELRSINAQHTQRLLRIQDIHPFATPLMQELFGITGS
Chain of Nuclear receptor subfamily 1 group I member 2 (Rattus norvegicus) (Q9R1A7 whole entry, looked up): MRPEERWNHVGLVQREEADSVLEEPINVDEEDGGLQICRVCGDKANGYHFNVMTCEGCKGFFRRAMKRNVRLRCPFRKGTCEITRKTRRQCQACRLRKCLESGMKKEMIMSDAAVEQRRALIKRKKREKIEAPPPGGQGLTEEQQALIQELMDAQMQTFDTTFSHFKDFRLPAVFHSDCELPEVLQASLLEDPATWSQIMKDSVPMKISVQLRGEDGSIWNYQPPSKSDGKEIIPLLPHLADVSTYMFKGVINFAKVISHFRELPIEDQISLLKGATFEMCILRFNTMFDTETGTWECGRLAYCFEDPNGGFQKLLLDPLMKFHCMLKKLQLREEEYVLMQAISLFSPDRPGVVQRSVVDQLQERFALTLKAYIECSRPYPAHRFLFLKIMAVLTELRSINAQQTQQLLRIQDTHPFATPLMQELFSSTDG
Chain of Thyrotropin receptor (Homo sapiens) (P16473 whole entry, looked up): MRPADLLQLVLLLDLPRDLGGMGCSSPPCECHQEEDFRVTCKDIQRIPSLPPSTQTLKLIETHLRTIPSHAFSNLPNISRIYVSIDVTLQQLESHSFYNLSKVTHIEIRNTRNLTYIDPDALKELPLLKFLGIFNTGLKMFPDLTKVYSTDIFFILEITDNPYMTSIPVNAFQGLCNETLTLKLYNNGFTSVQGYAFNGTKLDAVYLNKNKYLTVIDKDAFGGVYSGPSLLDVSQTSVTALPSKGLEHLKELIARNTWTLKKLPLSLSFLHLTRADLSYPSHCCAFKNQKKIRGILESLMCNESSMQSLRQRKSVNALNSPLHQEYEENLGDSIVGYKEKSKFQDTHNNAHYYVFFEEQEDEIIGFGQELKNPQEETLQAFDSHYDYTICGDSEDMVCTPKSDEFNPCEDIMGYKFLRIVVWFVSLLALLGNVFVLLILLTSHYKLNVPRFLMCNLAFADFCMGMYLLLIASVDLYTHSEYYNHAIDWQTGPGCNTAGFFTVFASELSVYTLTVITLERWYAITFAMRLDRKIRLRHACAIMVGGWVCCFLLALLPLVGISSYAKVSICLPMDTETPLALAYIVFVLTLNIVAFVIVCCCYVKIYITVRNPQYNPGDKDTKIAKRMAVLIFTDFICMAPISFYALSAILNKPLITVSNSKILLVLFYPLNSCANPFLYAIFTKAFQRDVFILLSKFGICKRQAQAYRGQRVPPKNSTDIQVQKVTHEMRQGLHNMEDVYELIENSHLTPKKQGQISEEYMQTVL
Chain of Thyrotropin-releasing hormone receptor (Homo sapiens) (P34981 whole entry, looked up): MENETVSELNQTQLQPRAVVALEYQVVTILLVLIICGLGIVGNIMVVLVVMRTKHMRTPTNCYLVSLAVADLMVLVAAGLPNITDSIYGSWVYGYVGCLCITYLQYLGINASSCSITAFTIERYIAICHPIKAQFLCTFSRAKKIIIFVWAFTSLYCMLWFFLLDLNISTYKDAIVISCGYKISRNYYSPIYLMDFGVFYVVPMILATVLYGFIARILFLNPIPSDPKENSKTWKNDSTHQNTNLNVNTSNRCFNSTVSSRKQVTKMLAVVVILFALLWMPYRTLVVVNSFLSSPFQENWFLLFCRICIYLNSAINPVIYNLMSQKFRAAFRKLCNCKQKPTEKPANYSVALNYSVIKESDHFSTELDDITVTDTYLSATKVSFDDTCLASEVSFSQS

In the case of `c1ccc2[nH]c(-c3cscn3)nc2c1`, the result in test [1], in [9] and in [10] was inactive. Moreover, the Potency entry in test [2], in test [3], in test [4], in [5], in [6] and in test [7] was “inactive” in each case. The Potency result in test [8], in test [11], in [12], in test [13], in test [14] and in test [15] was “inactive” each time. Further, the Potency in test [16] was 30.8 µM (active) and 770 nM (active) and 6.68 µM (active).

Take `CN/C(=C\[N+](=O)[O-])NCCSCc1ccc(CN(C)C)o1`: the compound was called inactive in [1], in test [9], in [10] and in test [17]. For the same compound, the Potency entry in test [2], in [3], in [4], in test [5], in [6] and in [7] was “inactive” each time. For the same compound, the Potency entry in test [8], in test [11], in [12], in test [13], in test [14] and in test [15] was “inactive” each time. For the same compound, the Potency entry in test [16] was “inactive”.

With `C[C@]12CC[C@@H]3c4ccc(O)cc4C[C@@H](CCCCCCCCCS(=O)CCCC(F)(F)C(F)(F)F)[C@H]3[C@@H]1CC[C@@H]2O` (stereo partly specified), the compound was called inactive in [1], in test [9], in test [10] and in test [17]. Besides, the Potency result in test [2], in [3], in test [5], in [6], in test [7] and in test [8] was “inactive” throughout. The Potency entry in [11], in [12], in [13] and in test [15] was “inactive” each time. In [4], the Potency was 1720 nM (active).

For `COc1ccccc1O`, the result in test [1], in [9], in [10] and in test [17] was inactive. Besides, the Potency entry in test [2], in [3], in test [4], in [5], in [6] and in test [7] was “inactive” throughout. Further, the Potency result in [8], in test [11], in test [13], in test [14], in test [15] and in test [16] was “inactive” each time. The Potency entry in test [19] and in [20] was “inactive” throughout. In addition, the max activation in [18] is -3.23%.

`CCCCC/C(C=O)=C\c1ccccc1`: the compound was called inactive in [1], in test [9] and in test [17]. The Potency entry in test [2], in test [3], in test [4], in test [5], in test [6] and in test [7] was “inactive” in each case. The Potency result in test [8], in [12], in test [13], in test [14], in test [15] and in test [16] was “inactive” throughout. Further, the Potency entry in [19] and in test [20] was “inactive” each time. For the same compound, the max activation in [18] was -0.992%.

Regarding `CN(C)Cc1cc(CN(C)C)c(O)c(CN(C)C)c1`, the outcome in [1], in [9] and in test [10] was inactive. Also, the Potency entry in test [2], in [3], in [4], in test [5], in [6] and in test [7] was “inactive” in each case. Moreover, the Potency entry in [8], in test [11], in test [13], in test [14], in test [15] and in [16] was “inactive” throughout.

`C/C=C/c1ccc(O)c(OC)c1`: the result in test [1], in [9], in test [10] and in [17] was inactive. Besides, the Potency entry in [2], in [3], in test [4], in test [5], in [6] and in test [7] was “inactive” throughout. Also, the Potency entry in test [8], in test [11], in test [13], in [14], in [15] and in test [16] was “inactive” throughout. Further, the Potency entry in test [19] and in test [20] was “inactive” throughout. Moreover, in [18], the max activation is 6.95%.

As to `Cc1cccc2ccccc12`, the result in test [1], in test [9], in [10] and in test [17] was inactive. For the same compound, the Potency result in test [2], in test [3], in [4], in test [5], in [6] and in [7] was “inactive” in each case. The Potency result in [8], in [11], in test [12], in test [13], in test [14] and in [15] was “inactive” throughout. Moreover, the Potency result in test [16] is “inactive”.

The record behind these values is PubChem BioAssay (Tox21).
